# Screening results: PubChem BioAssay, several laboratories
# BoNT F protease: inhibitors of Botulinum neurotoxin F light chain protease; Multiplex microsphere protease cleavage assay, flow cytometry; inhibition, % at 10 µM; 360,000 tested, 0.22% active; AID 588497; in the data active = inhibition above about 35%, passing the limit was not always enough; inconclusive = no clear call, values can overlap the other calls; note: plate controls were buffer without enzyme for full effect and enzyme alone for no effect
# MazF activator: activators of E. coli MazEF toxin-antitoxin RNase; FAM/BHQ RNA-DNA oligo cleavage fluorescence, 5 h; 350,000 tested, 0.32% active; activation, % at 20 µM; P0AE70; in the data active = activation above about 50%
# BoNT A protease: blocks Botulinum neurotoxin A light chain protease; multiplex microsphere protease substrate cleavage, flow cytometry; inhibition, % at 10 µM; 360,000 tested, 0.17% active; note: plate controls were buffer without enzyme for full effect and enzyme alone for no effect
# Anthrax LF prot: inhibitors of Bacillus anthracis lethal factor protease | P15917 | multiplex microsphere protease cleavage assay, LF | inhibition, % at 10 µM | 360,000 tested, 0.12% active | AID 588501; note: plate controls were buffer without enzyme for full effect and enzyme alone for no effect
# Bead autofluor: counter-screen for toxin protease inhibitors: compound fluorescence. compound autofluorescence counterscreen, microsphere flow cytometry; stronger effect = higher value. 360,000 tested, 3.1% active. fluorescence intensity (concentration not given with the values). AID 624483; in the data active = fluorescence intensity above about 16000; inconclusive = no clear call, values can overlap the other calls
# Numbers without * were called inactive; ? = inconclusive; / = no result shown. Most compounds without a hit are left out; they make up all but 3.7% or so of the library. Cut-off read from the data, not from the text of the source, unless noted: active = inhibition above about 30%; inconclusive = no clear call, values can overlap the other calls; inactive = below that.
SMILES,BoNT F protease,MazF activator,BoNT A protease,Anthrax LF prot,Bead autofluor
Cc1cc(C(=O)NCc2ccccc2)c(=O)[nH]c1C,-6,4,-4,-8,23927*
c1csc(-c2cnc3n2CCCC3)c1,-27,5,-1,-4,4734
COc1ccc(-c2cc(=O)oc3cc4occ(C)c4cc23)cc1,1,6,1,-2,22808*
COc1ccc(N2CCN(c3oc(-c4ccco4)nc3C#N)CC2)cc1,6,5,?,-6,20889*
CCOc1cc(C(=S)N2CCOCC2)ccc1OS(=O)(=O)c1ccc(C)cc1,?,7,-1,-10,3893
CCNCCOC(c1ccccc1)c1ccccc1,2,1,?,-12,18751*
COc1ccccc1CNC(=O)CCn1c(=O)[nH]c2ccsc2c1=O,-8,1,?,0,21437*
O=C(NNC(=O)C1CCCO1)c1ccc([N+](=O)[O-])cc1 (centres undefined),-9,8,1,2,3431
O=C(NCc1cccc(C(F)(F)F)c1)c1ccc2c(c1)OCO2,-4,3,0,2,4196
CSc1ccccc1N1CCN(C(=O)Nc2ccc3c(c2)NC(=O)CO3)CC1,0,5,?,-9,21233*
CC1=CC(=C2C(=O)NC(=O)NC2=O)C=C(C(F)(F)F)N1C(C)C,3,10,3,-13,21183*
Cc1cc(C)n(-c2ccn(Cc3ccc(Cl)cc3Cl)c(=O)n2)n1,-4,2,-2,-1,23685*
CN1C(=O)C(CC(=O)Nc2ccc(F)cc2)N(Cc2cccs2)C1=S (centres undefined),?,1,-3,-8,3901
CCS(=O)(=O)N1CCN(C2Cc3ccccc3C2)CC1,0,9,?,-1,22089*
CCOc1ccc(/C=N/NC(=O)c2cc(-c3cccn3C)n[nH]2)cc1,-4,23,-1,-3,2120
CC(NC(=O)c1ccc(CS(=O)(=O)c2ccc(Cl)cc2)o1)c1ccc2c(c1)OCCO2 (centres undefined),-2,5,-1,-1,20032*
Cc1ccc(C(C(=O)NC2CCCCC2)N(C(=O)c2csnn2)C2CCCC2)o1 (centres undefined),0,3,1,-3,22165*
C[n+]1c(/C=C/c2ccc(O)cc2)ccc2ccccc21,-85,-32,1,-15,3189
O=C1CC(N2C(=O)/C(=C/C=C/c3ccccc3)SC2=S)C(=O)N1c1ccccc1 (centres undefined),21,0,64*,35*,2114
O=C(/C=C/Nc1ccc([N+](=O)[O-])cc1Br)c1cccc2ccccc12,-4,6,38*,18,2150
NC(N)=NCCCS(=O)(=O)Nc1ccc(Nc2c3ccccc3nc3cc([N+](=O)[O-])ccc23)cc1,-26,51*,0,-14,3335
CC1=C(C#N)C(NC(=O)C(C)(C)C)(C(F)(F)F)C(=O)N1 (centres undefined),-4,4,-2,-1,21687*
CC(=O)Nc1c(O)nc(SCC(=O)Nc2sc3c(c2C#N)CCCCCC3)[nH]c1=O,2,-8,3,-4,19485*
CCc1ccc(/C=C2/SC(N3CCOCC3)=NC2=O)cc1,-3,7,0,-5,5431
Cc1cc(C(=O)N2CCN(Cc3ccc4c(c3)OCO4)CC2)cs1,-6,-4,-5,-2,25075*
SMILES,BoNT F protease,MazF activator,BoNT A protease,Anthrax LF prot,Bead autofluor
Fc1ccc(N2Cc3ccsc3C=N2)cc1,-7,8,-2,-6,5500
CCn1nc(C)c(CNC(=O)CC2C(=O)NCCN2CC(C)(C)C)c1C (centres undefined),-5,0,0,0,2631
O=C(NC1CCCc2ccccc21)C1CCN(S(=O)(=O)N2CCCCCC2)CC1 (centres undefined),6,-9,3,3,21253*
COc1ccc(OC)c(C(C(=O)NC2CCCCC2)N(C(=O)c2ccccn2)c2cccnc2)c1 (centres undefined),4,13,2,2,5701
CC(OC(=O)c1c2c(nc3ccccc13)/C(=C\c1ccc3c(c1)OCO3)CCC2)C(=O)Nc1ccc(S(N)(=O)=O)cc1 (centres undefined),4,165*,17,4,3070
C=CCNC(=O)c1cc2sccc2n1C,5,10,0,0,3518
COc1ccc(S(=O)(=O)Cc2ccc(C(=O)N3CCC4(CC3)OCCO4)o2)cc1,0,2,1,-4,19527*
O=C(O)Cc1ccc(NS(=O)(=O)c2ccccc2Br)cc1,-5,1,0,3,4822
Cc1ccc(-c2nnc(SCC(=O)Nc3ccc(S(=O)(=O)N4CCCCCC4)cc3)o2)cc1,11,4,1,1,9547
COc1ccc(/C=C(/NC(=O)c2ccccc2)C(=O)N2CCCC2)cc1,-16,-14,-2,14,3605
CCCCCn1c(CN2CCN(Cc3ccccc3)CC2)nc2c1c(=O)n(C)c(=O)n2C,7,6,5,-8,20660*
COc1ccc(CNC(=O)CCCn2c(SCC#N)nc3cc4c(cc3c2=O)OCO4)cc1,0,0,3,-1,21923*
CC(C)NC(=O)NC(=O)COC(=O)CCOc1ccccc1,-1,4,0,1,24104*
Oc1ccc(C(=S)N2CCCCC2)cc1,7,0,0,-6,3097
Cc1c(NC(=O)/C(=C/c2cccs2)NC(=O)c2ccccc2)c(=O)n(-c2ccccc2)n1C,-2,-1,0,3,4356
COc1ccccc1C(=O)Nc1nnc(SCC(=O)NC2CCCC2)s1,-7,0,0,-1,4376
Cc1cc(OCC(=O)OCC(=O)NC2CCCCCC2)ccc1Cl,-5,3,-6,1,8432
Cc1ccc(S(=O)(=O)N(C)CC(=O)O/N=C(\N)c2ccccn2)cc1,1,61*,-1,-2,2781
CCOC(=O)c1[nH]c(C)c(C(=O)NC(C)CC)c1C (centres undefined),-4,2,0,1,5433
Cc1cc(OC2CCCCC2)nc(-c2ccccc2O)n1,-4,-4,?,-4,22117*
O=C(CSc1nc2ccccc2c(=O)n1NC(=O)Cc1ccccc1)NCCc1ccccc1,3,-1,3,-2,21231*
CCCC(=O)Nc1ccc2oc(-c3ccncc3)nc2c1,-1,6,0,-2,16375*
COc1cc(C(C)=O)ccc1OCC(=O)N1CCc2ccccc2C1,18,-26,-4,-8,3749
N#Cc1ccccc1S(=O)(=O)Nc1ccc2c(c1)OCCO2,?,2,1,-9,3685
O=C(OCc1ccccc1)Oc1cncc(C(=O)O)c1,-5,-6,-3,-6,16938*
C[C@@H]1CN([C@H](C)CO)S(=O)(=O)c2ccc(Br)cc2O[C@H]1CN(C)C(=O)C1CC1,-13,9,-1,-13,4431
CSc1nc(O)c(C(c2ccc(OC(C)C)cc2)c2c(O)nc(SC)[nH]c2=O)c(=O)[nH]1,-1,-15,-1,-1,6168
COc1cc(NC(=O)C2(C)CCN2C(=O)C(C)C)cc(OC)c1OC (centres undefined),-1,/,0,-1,3611
COc1ccc(-c2cc(C(F)(F)F)n3nc(N)nc3n2)cc1,-1,-6,-1,0,23917*
